Most compounds without a hit are left out; they make up all but 8% or so of the library.
FMDV inh: antivirals against foot and mouth disease virus. FMDV antiviral cell-based qHTS. Potency, µM (highest dose often 57.9 µM), hits mostly inhibitors. 410,000 tested, 1.2% active. AID 1159524; calls by dose curve; tested in HEK293T cells; also: read-out not given here; nearly all actives have a fitted effect of over 45% in size
SARS PLP yeast: inhibitors of SARS-CoV papain-like protease in yeast. S. cerevisiae expressing SARS-CoV PLpro, growth rescue. Potency, µM (top dose mostly 32.9 µM), usual class: activators. 330,000 tested, 0.19% active. AID 485353; calls by dose curve; also: nearly all actives have a fitted effect of over 55% in size
HCV inh: HCV inhibition | Huh7.5.1 HCVcc-Cre infection, luciferase reporter, 44 h | 340,000 tested, 3.4% active | Potency, µM (top dose mostly 41.8 µM), usual class: inhibitors; active = well fitted inhibition curve with a large enough effect; inconclusive = small, poorly fitted or top-dose-only effect, or another doubt; inactive = no such curve, though single readings can be large or run the other way
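Infectious HCVcc-Cre (~0.5 moi) was added to cells just after compound, with cells seeded 4 h earlier at 1,000 per well. Luciferase activity after 44 h culture reported infection; substrate was incubated 15 min at room temperature before reading.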
Marburg entry inh: Marburg virus entry inhibition. Marburg virus pseudotyped entry inhibition, cell reporter. Potency, µM (highest dose often 37.8 µM), hits mostly inhibitors. 300,000 tested, 1.8% active. AID 540276; calls by dose curve; tested in HEK293 cells
Lassa entry inh: inhibitors of Lassa virus binding or cell entry. Lassa virus pseudotype entry inhibition, cell reporter. Potency, µM (highest dose often 37.9 µM), hits mostly inhibitors. 300,000 tested, 1.2% active. AID 540256; calls by dose curve; tested in HEK293 cells; also: nearly all actives have a fitted effect of over 50% in size
HCMV inh: blocks human cytomegalovirus replication; HFF cells, HCMV-luciferase reporter, 72 h; stronger effect = lower value; 410,000 tested, 4.5% active; activity change, negative = inhibition, % at 57.5 µM; AID 1259415; in the data active = activity change below about -60%; inconclusive = no clear call, values can overlap the other calls; inactive = above about -39%
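Two-dose cell screen: HFF monolayers treated with compounds and infected with luciferase-expressing HCMV at 1 PFU/cell, 72 h at 37C, then lysed for luciferase measurement.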
Hits are given with their value; – = inactive; ? = inconclusive; · = no result shown; + = active, no number.

SMILES	FMDV inh	SARS PLP yeast	HCV inh	Marburg entry inh	Lassa entry inh	HCMV inh
CCOc1ccccc1CNC(=O)C1CCN(c2nc3ccccc3nc2C(F)(F)F)CC1	–	·	·	·	–	–
COc1cc(OC)cc(C(=O)Nc2ccccc2-c2nnn(CC(=O)Nc3cc(C)on3)n2)c1	?	–	–	–	·	-62.7
Cc1cccc(-c2nc(-c3ccncc3)no2)c1	–	–	?	?	10µM	–
CC(NC(=O)CSc1n[nH]c(-c2ccccc2Cl)n1)c1nc2ccccc2n1C (stereo not given)	–	·	·	·	–	–
O=C(NCc1ccc(Cl)c(Cl)c1)c1ccco1	–	–	–	–	–	–
CC(C)c1ccc(OCc2nc(-c3ccccn3)no2)c(Br)c1	–	–	13µM	?	?	–
CC(C)CN(CC(C)C)S(=O)(=O)c1ccc(C(=O)Nc2sc3c(c2C(N)=O)CCN(C(C)C)C3)cc1	–	·	·	·	?	-82
COc1ccc(Cn2cccc(NC(=O)Nc3cccc(OC)c3)c2=O)cc1	?	–	14µM	·	·	–
Cn1c(=O)c(/C=C/c2ccccc2)nc2ccccc21	–	–	–	?	–	–
COc1ccc(-c2nc(NC(=O)c3cc(C(C)(C)C)nn3C)sc2C)cc1	28.2µM	–	5.62µM	9.2µM	?	·
COc1cc2nc(SCC(=O)Nc3cccc(C)c3)n3nc(CCn4c(C)nc5ccccc54)nc3c2cc1OC	–	·	·	–	–	–
O=C(Nc1ccc(OC(F)(F)F)cc1)N1CCc2nc(NCc3cccc(Oc4ccccc4)c3)ncc2C1	–	·	·	·	·	-92
Cc1ccc(S(=O)(=O)c2cn(CC(=O)Nc3ccc4c(c3)OCO4)c3ccc(F)cc3c2=O)cc1	–	·	·	–	–	–
CCOc1ccc(N(C(C)C(=O)NCCSc2ccc(Cl)cc2)S(C)(=O)=O)cc1 (stereo not given)	–	·	·	–	?	–
Clc1ccc(-c2cc(C3CCNCC3)[nH]n2)cc1	–	–	?	?	–	–
CN(CCCCCC(=O)/C=N\O)Cc1ccccc1	·	·	·	–	·	·
COc1ccc([C@@H]2[C@@H]3C(=O)N(C(C)(C)C)C(=O)[C@@H]3[C@]3(C)C(=O)N(c4cccc(Cl)c4)C(=O)N23)cc1	–	–	–	·	·	-71
Cc1ccc(NC(=O)CSc2cn(CC(=O)N3CCOCC3)c3ccccc23)cc1Cl	–	·	·	·	–	–
CCn1c(=O)c2cc(C(=O)NCCN3CCOCC3)sc2c2ccccc21	–	–	11.2µM	·	·	–
Cc1cc(C)c2nc(N(Cc3cccnc3)C(=O)c3cccs3)sc2c1	–	·	·	·	?	–
N=c1c2ccccc2nnn1-c1cccc(C(F)(F)F)c1	–	–	–	–	–	-60.6
O=C(NCCCN1CCC(Cc2ccccc2)CC1)C1CC(=O)N(C2CCCCCC2)C1 (stereo not given)	–	–	4µM	14µM	–	–
Cc1cccc(-n2ncc3c(N4CCN(c5ccccc5)CC4)ncnc32)c1	?	·	·	·	–	+
O=C(Nc1ccc2c(c1)OCCO2)c1cccc(Br)c1	–	–	–	?	–	–
Cc1cccc(-n2cc(-c3ccccc3)c3c(N4CCOCC4)ncnc32)c1	?	–	3.2µM	?	?	–
SMILES	FMDV inh	SARS PLP yeast	HCV inh	Marburg entry inh	Lassa entry inh	HCMV inh
S=C(NCc1ccc2c(c1)OCO2)Nc1ccc2nsnc2c1	–	–	?	–	–	-66.3
O=C(NN=C1C[C@@H](O)[C@H](O)[C@H]2[C@@H]3C(=O)N(c4cccc(Oc5ccccc5)c4)C(=O)[C@@H]3CC[C@H]12)OCc1ccccc1	·	·	·	–	?	·
O=C(CSc1ncnc2ccccc12)c1cccs1	–	–	–	?	?	–
COc1cccc(-c2cc3c(c(OC)c2)OCCN(Cc2cccn2-c2ccccn2)C3)c1	–	·	·	·	·	·
O=C(C1CCCN(c2ncnc3c2nc2n3CCCCC2)C1)N1CCN(c2ccc(Cl)cc2)CC1 (stereo not given)	?	–	?	?	?	-83
COc1cc(/C=C/c2cccc[n+]2C)ccc1OCC(=O)Nc1cccc(Cl)c1	–	–	–	–	?	-69.9
O=C(Nc1nc(-c2ccccn2)cs1)c1ccc([N+](=O)[O-])o1	–	–	8.9µM	?	?	–
CC(C)CNS(=O)(=O)c1ccc(CCC(=O)Nc2cc(Cl)ccc2Oc2ccccc2)cc1	?	–	?	–	?	–
Cc1cc(C)c2nc(C)cc(N/N=C/c3ccc(O)cc3)c2c1	–	–	11µM	?	?	-100
CCOC(=O)c1cccc(NC(=O)c2cc(CN3CCOCC3)on2)c1	–	·	·	·	–	–
O=c1cc(CSc2nnc(-c3cccs3)n2Cc2ccccc2)nc2sc3ccccc3n12	15.8µM	–	?	?	–	-93.3
COC(=O)C(c1ccccc1)(c1cn(C)c2ccccc12)C(Nc1ccccc1)c1ccc(C)cc1 (stereo not given)	·	·	·	·	·	–
O=C(c1cccnc1)C1CCCN(Cc2ccc3c(c2)CN(C(=O)c2cccs2)CCO3)C1 (stereo not given)	–	·	·	·	·	·
Cc1ccc(CNC(=O)CSc2nc3c(sc4ccccc43)c(=O)n2CCCOC(C)C)cc1	–	·	·	·	–	–
O=C(O)Cc1c(C(=O)O)nnn1-c1cccc(C(F)(F)F)c1	–	–	–	–	–	–
COc1ccc(-n2cnnc2SCC(=O)Nc2cc(C(C)(C)C)nn2-c2ccccc2)cc1	–	–	–	–	–	-96
COC(=O)CC=C1c2ccc(F)cc2[C@@H](OC)[C@@H]1C	·	·	·	–	?	·
Cc1noc(C)c1-c1nc(CS(=O)(=O)c2ccccc2)no1	–	–	–	–	–	-83.6
CC(=O)c1cccc(NC(=O)c2ccc(-n3c(C)nnc3C)cc2)c1	–	·	·	·	–	–
COc1ccc(CNCC(O)(c2ccc(Cl)cc2)c2ccc(Cl)cc2)cc1OC	?	–	13µM	?	?	–
Cc1csc2ncnc(N3CCN(C(=O)Nc4ccc(OC(F)(F)F)cc4)CC3)c12	17.8µM	–	7.94µM	·	·	-63.6
CCCSc1cc(N2CCCC2)nc(-c2ccccc2)n1	–	–	–	–	–	–
CCCCOc1ccccc1NC(=O)c1ccco1	–	–	?	?	?	–
Cc1ccc2cc(C(c3nnnn3Cc3ccccc3)N3CCN(c4ccccc4)CC3)c(=O)[nH]c2c1 (stereo not given)	–	–	?	20.6µM	–	–
CC(=O)c1ccc(N2CCN(C(=O)CCCCn3c(=O)[nH]c4ccccc4c3=O)CC2)cc1	?	·	·	·	–	–
Cc1ccc(C2=NC(C(F)(F)F)(C(F)(F)F)c3c(n(-c4ccc(F)cc4)c(=O)[nH]c3=O)N2)cc1	?	–	?	?	?	–
COc1cccc(NC(=S)N(CCCN2CCOCC2)Cc2cn(C)c3ccccc23)c1	–	–	?	?	?	-77.7
COCCn1c(C)cc(C(=O)CSc2nnnn2C2CCCC2)c1C	13µM	–	–	?	1.3µM	?
